# Assay outcomes from PubChem.
# Compounds with a hit are over-represented: about 4.7% of the library has one in this group of screens.
# CCHFV vOTU inh: CCHFV vOTU protease inhibition; Pep-AMC fluorescence; inhibition, % at 11.5 µM; 370,000 compounds, 0.55% hits; further: 0% = vehicle wells with enzyme and 100% = no enzyme wells
# RecA intein inh: inhibitors of M. tuberculosis RecA intein splicing; inhibition, % (concentration not given with the values); cell-free RecA intein splicing, fluorescence; AID 2221; 290,000 compounds, 0.75% hits; in the data active means inhibition above about 30%;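 further: 0% = vehicle wells and 100% = reference inhibitor control wells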
# SARS 3CLpro inh: SARS-CoV 3CLpro protease inhibition. 290,000 compounds, 0.14% hits. recombinant SARS-CoV 3CLpro, quenched FRET peptide cleavage. inhibition, % at 6 µM; in the data active means inhibition above about 12%
# Mtb FBA inh: inhibitors of M. tuberculosis fructose-bisphosphate aldolase. P9WQA3. purified M. tuberculosis FBA, fluorescence read-out. inhibition, % at 1 µM. 360,000 compounds, 2.3% hits; in the data active means inhibition above about 27%;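 further: 0% = vehicle and 100% = reference inhibitor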
# Target sequence (P9WQA3 whole entry, looked up): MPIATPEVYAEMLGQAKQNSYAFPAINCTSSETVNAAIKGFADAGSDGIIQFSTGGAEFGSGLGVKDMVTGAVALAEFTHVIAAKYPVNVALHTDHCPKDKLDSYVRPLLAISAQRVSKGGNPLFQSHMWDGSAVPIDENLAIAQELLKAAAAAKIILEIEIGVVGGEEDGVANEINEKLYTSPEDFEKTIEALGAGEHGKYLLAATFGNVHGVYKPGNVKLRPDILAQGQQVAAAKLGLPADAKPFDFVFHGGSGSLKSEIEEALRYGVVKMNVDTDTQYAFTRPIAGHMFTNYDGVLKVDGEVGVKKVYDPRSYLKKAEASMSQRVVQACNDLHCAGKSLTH
# GDH-TPI inh: counter-screen for M. tuberculosis FBA inhibitors: GDH-TPI coupled enzymes; GDH-TPI coupled enzyme counterscreen, NADH absorbance; inhibition, % at 4.8 µM; 360,000 compounds, 1.2% hits; AID 588335;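 further: 0% = DMSO wells and 100% = wells lacking the enzyme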
# VHR inh abs: inhibitors of human VHR1 phosphatase (DUSP3); P51452; recombinant VHR phosphatase, pNPP absorbance; inhibition, % at 13.3 µM; 290,000 compounds, 0.52% hits; in the data active means inhibition above about 50%
# Target sequence (P51452 whole entry, looked up): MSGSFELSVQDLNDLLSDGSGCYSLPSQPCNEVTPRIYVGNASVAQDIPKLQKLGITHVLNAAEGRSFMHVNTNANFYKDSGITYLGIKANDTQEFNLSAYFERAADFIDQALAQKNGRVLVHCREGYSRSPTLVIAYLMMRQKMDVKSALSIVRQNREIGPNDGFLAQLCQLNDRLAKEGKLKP
# * hit, by the source's call; nt = no result given; + = active, no number. Unless noted, no stated cut-off is given here; in the data, active means inhibition above about 30%; inactive means the rest.
SMILES,CCHFV vOTU inh,RecA intein inh,SARS 3CLpro inh,Mtb FBA inh,GDH-TPI inh,VHR inh abs
CC(=O)Nc1ccc(S(=O)(=O)N2CCC(NC(=O)C(Cc3ccccc3F)NC(C)=O)CC2)cc1 (stereo unspecified),-6.2,-2.0,2.9,0.8,-9.8,20.6
CCc1[nH]nc2c1C(c1ccc(Br)s1)C(C#N)=C(N)O2 (stereo unspecified),0.0,nt,1.3,-1.9,6.1,-5.8
N#C/C(=C(/O)CCl)c1nnc2n1CCCCC2,-1.8,5.3,-0.3,-4.6,-0.6,2.3
COc1ccc(CNC(=O)c2ccc(=O)oc2)cc1OC,20.8,-0.6,-3.8,0.6,59.6*,16.1
COc1cccc(C2CC=C(C(=O)O)CN2S(=O)(=O)c2ccc(C)cc2)c1 (stereo unspecified),1.6,nt,nt,nt,nt,nt
COc1ccc(OCC(=O)Nc2cc(S(=O)(=O)N3CCCC3)ccc2Cl)cc1,-2.0,nt,nt,8.9,5.6,nt
Cc1ccc2nc(-c3ccncc3)cc(C(=O)N3CCC4(CC3)OCCO4)c2c1,6.0,nt,-0.1,2.1,4.8,-11.0
CC(C)(C)C(=O)Nc1ccc(S(=O)(=O)N2CCCC2)cc1,0.0,-3.1,-1.5,182.3*,5.6,-27.5
Oc1ccc(/C=N/Nc2ncnc3c2ncn3Cc2ccccc2)cc1O,2.0,-8.3,3.1,-3.1,22.3,11.1
CCOC(=O)c1c(NC(=O)CN2CCCCC2)sc(CN(C)C)c1-c1ccccc1,-6.7,13.5,2.4,4.7,-1.3,29.4
O=C(c1cc(COc2ccc3ncccc3c2)on1)N1CCC[C@H]1CO,-7.4,2.5,-4.6,2.3,-1.0,52.8*
COc1ccc(NC(=O)CN(C)C(=O)c2cc(-c3ccc(Cl)cc3)nc3ccccc23)cc1,0.9,0.5,nt,-1.5,7.0,nt
Nc1c(Cl)ncnc1N/N=C/c1cccc(O)c1,10.3,-8.3,-0.9,-2.1,41.5*,30.1
COc1ccc(-c2cc(=O)c3c(O)cc(OC4OC(COC5OC(C)C(O)C(O)C5O)C(O)C(O)C4O)cc3o2)cc1O (stereo unspecified),-0.4,-2.7,nt,3.3,42.2*,nt
CCCOc1ccc(NC(=O)C2CC(=O)N/C(=N/N=C(C)/C=C/c3ccc(N(C)C)cc3)S2)cc1 (stereo unspecified),2.3,-44.3,2.3,-3.2,32.2*,-6.9
CCOC(=O)C1CCN(S(=O)(=O)c2ccc(C(C)(C)C)cc2)CC1,-3.6,1.1,1.4,-3.2,-4.2,15.1
C#CCn1cc(/C=N/NC(=O)c2cc3ccccc3o2)c2ccccc21,5.3,5.1,-0.8,3.9,31.6*,-10.0
c1cncc(-c2nnc(-c3ccco3)o2)c1,1.8,0.0,3.2,113.7*,-2.1,-4.1
CC(=O)Nc1c2c(nn1-c1ccccc1C)CS(=O)(=O)C2,10.4,-4.1,-1.8,1.1,4.7,56.9*
CN(C)CCCNC(=O)/C(=C\C=C\c1ccccc1)NC(=O)c1ccc([N+](=O)[O-])cc1,0.2,3.3,-4.2,-2.1,33.7*,32.9
O=C(NCc1cccs1)c1cc2c(s1)CS(=O)(=O)C2,5.8,6.6,1.3,0.3,2.0,-0.2
CCN(CC)CCCNC(=O)/C(=C\c1cccn1C)NC(=O)c1cccs1,9.3,-0.5,-1.0,1.6,34.7*,-1.0
CCCCn1nnnc1C(c1cc2ccccc2o1)N1CCN(CC(=O)NC(C)C)CC1 (stereo unspecified),7.0,nt,nt,nt,nt,nt
Fc1ccc(N2N=C(c3cccs3)CC2c2ccccc2)cc1 (stereo unspecified),-60.1,-75.2,1.7,25.8,6.4,-5.2
COc1c(O)ccc(/C=N/NC(=O)c2ccc3c(c2)OCCO3)c1[N+](=O)[O-],22.7,-0.7,-4.4,-1.9,62.5*,21.0
SMILES,CCHFV vOTU inh,RecA intein inh,SARS 3CLpro inh,Mtb FBA inh,GDH-TPI inh,VHR inh abs
NC(=O)CCS(=O)(=O)c1ccc(Cl)cc1,11.1,-0.2,9.2,-1.0,2.4,11.0
COc1ccccc1N(CC(O)CN1CCOCC1)S(=O)(=O)c1ccccc1 (stereo unspecified),6.7,0.1,-5.3,0.8,-4.4,5.1
CN(C)/C=C/C(=O)c1nnn(C2CCCCC2)c1NC1CCCCC1,7.4,-0.7,-2.6,-1.4,38.5*,13.8
CCCCCCSc1cc(-c2nc3ccc(Cl)cn3c2NCCCC)ccc1OC,11.4,-2.6,nt,1.1,5.7,nt
Cn1cccc1/C=N/NC(=O)c1ccco1,18.1,-2.8,2.7,3.4,34.3*,19.9
CC(=Cc1ccccc1)C=C1SC(=S)N(CCCC(=O)Nc2ccc(C(=O)O)c(O)c2)C1=O,20.3,nt,nt,-4.2,30.9*,nt
O=C(O)CCC(=O)N1N=C(c2ccc(Br)cc2)CC1c1ccc(Br)cc1 (stereo unspecified),5.6,6.7,0.9,1.6,-10.3,55.5*
C[C@@H]1CCCN1c1cccc2c1S(=O)(=O)N1CC[C@@H](C1)O2,-1.2,nt,nt,nt,nt,nt
NC(=O)c1cc(NC(=O)CCNS(=O)(=O)c2cccc(C(F)(F)F)c2)cc(C(N)=O)c1,-0.8,0.3,-2.8,0.7,-6.2,18.7
CC1(C)OC(=O)C(=NNc2ccccc2C(=O)O)C(=O)O1,10.1,1.4,0.1,-4.2,49.4*,16.2
CCCCC(=O)Nc1cc(Cl)ccc1C(=O)O,5.9,-0.3,5.4,9.2,-7.0,-12.3
Cc1ccc(Cn2ccc(-c3cnc(-c4ccccc4)s3)n2)cc1,-15.3,-2.4,5.2,52.4*,25.7,-26.9
CCCCNS(=O)(=O)c1ccc2nc(-c3cccnc3)cc(C(=O)NCCOC)c2c1,-0.3,0.0,1.2,1.2,31.8*,-5.1
c1ccc(COCCc2cn(Cc3ccccc3)c3ccccc23)cc1,3.9,nt,nt,nt,nt,nt
Cc1cc(/C=N/NC(=O)c2ccncc2)c(C)n1-c1ccccc1,-5.5,nt,-1.0,0.0,18.6,8.4
C/C(CC(=O)NC1CCCC1)=N\NC(=O)Cc1cccs1,5.3,-0.9,7.8,2.6,20.2,39.6
CCOC(=O)N1CCN(S(=O)(=O)N2CCCC(C(=O)NCCc3ccc(OCC)c(OCC)c3)C2)CC1 (stereo unspecified),0.0,2.6,-1.8,-5.3,6.5,56.8*
Cc1nc2c(C)cccn2c(=O)c1NC(=O)c1ccco1,13.0,-0.1,nt,-0.7,14.1,nt
Cc1nc(NC(=O)c2oc3ccccc3c2C)sc1C(=O)N(C)C,0.8,0.1,2.7,-1.3,32.4*,8.9
O=C(CN1CCCCC1)Nc1nnc(-c2ccc([N+](=O)[O-])cc2)s1,15.1,0.3,-0.9,0.7,41.0*,0.8
O=C1c2cccc3cccc(c23)C(=O)N1CC1CCN(CC(O)COc2ccc3ccccc3c2)CC1 (stereo unspecified),20.3,-1.3,nt,4.5,42.0*,nt
CCC(C(=O)Nc1cccc(C(=O)O)c1C)c1ccccc1 (stereo unspecified),-4.3,0.4,-4.7,143.1*,8.0,20.8
Oc1ccc(C[C@H]2CNC(=S)N2C[C@H]2CCCN2C[C@H](Cc2ccccc2)N2C[C@H](Cc3ccc(O)cc3)N(CCc3ccccc3)C2=S)cc1,5.0,nt,nt,2.1,nt,nt
CCCCn1c(NCc2cc(C)ccc2O)nc2ccccc21,23.6,nt,nt,0.3,6.2,nt
CN(Cc1c(C(=O)N/N=C/c2cccc(Cl)c2)nnn1-c1nonc1N)c1ccccc1,15.9,9.2,6.4,1.7,14.7,1.1
